PMC4336329 (PLoS ONE, 2015)
Among all 310,000 compounds or so, about 2,200 (0.71%) showed an effect of 50% or more. The effect is printed as a negative number. For the sample, strong results were picked, then their nearest neighbours and some compounds at random.

target: human ether-à-go-go-related gene (hERG) potassium channel (human, UniProt Q12809); assay: primary screen, population patch clamp on CHO cells stably expressing hERG; higher = less effect of the substance
Sequence (Q12809 whole entry, looked up): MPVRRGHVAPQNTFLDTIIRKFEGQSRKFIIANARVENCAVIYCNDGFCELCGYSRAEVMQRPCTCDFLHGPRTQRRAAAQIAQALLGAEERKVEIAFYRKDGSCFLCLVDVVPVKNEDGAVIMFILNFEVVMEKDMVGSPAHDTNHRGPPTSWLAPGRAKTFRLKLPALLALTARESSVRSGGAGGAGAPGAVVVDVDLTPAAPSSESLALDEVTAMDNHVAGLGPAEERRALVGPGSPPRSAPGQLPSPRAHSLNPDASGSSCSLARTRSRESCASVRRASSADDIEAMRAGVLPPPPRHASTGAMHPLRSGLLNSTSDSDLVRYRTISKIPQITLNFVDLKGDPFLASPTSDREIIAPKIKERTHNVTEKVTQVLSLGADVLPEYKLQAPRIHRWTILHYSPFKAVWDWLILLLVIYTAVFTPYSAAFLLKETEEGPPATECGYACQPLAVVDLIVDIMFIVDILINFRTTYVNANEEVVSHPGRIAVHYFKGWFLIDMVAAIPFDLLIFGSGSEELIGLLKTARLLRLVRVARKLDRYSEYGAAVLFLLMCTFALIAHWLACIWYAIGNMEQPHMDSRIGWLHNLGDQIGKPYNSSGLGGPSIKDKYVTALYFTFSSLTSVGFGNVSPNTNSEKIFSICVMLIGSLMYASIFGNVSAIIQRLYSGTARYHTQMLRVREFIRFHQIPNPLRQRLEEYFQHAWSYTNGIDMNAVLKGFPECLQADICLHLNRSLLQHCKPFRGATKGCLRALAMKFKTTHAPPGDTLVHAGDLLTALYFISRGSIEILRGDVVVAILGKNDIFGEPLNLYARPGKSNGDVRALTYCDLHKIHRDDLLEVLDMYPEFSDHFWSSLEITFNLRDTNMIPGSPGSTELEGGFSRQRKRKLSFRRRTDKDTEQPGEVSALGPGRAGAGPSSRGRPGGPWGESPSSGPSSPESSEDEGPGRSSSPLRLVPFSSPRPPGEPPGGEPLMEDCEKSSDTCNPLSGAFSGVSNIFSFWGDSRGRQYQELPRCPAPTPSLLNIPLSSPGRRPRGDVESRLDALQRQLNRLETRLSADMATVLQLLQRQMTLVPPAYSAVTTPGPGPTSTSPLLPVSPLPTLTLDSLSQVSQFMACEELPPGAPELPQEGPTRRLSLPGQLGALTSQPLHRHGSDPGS

Row | Compound | hERG current change (%, negative = inhibition) at 1uM [%]
1 | CC(=O)c1ccc(-n2ccnc2)cc1 | 7.14
2 | O=Cc1cc([N+](=O)[O-])ccc1N1CCN(Cc2ccc3c(c2)OCO3)CC1 | -66.7
3 | CC1(c2ccc([N+](=O)[O-])cc2)Nc2ccccc2S1 (stereo not drawn) | 10.9
4 | COc1cc(OC)cc(C(=O)NCCCn2ccnc2)c1 | 18.8
5 | C/C(Cl)=C/Cn1c(SCC(C)C)nc2c1c(=O)[nH]c(=O)n2C | 10
6 | Cc1cc(OCCCN2CCN(Cc3ccccc3)CC2)ccc1[N+](=O)[O-].O=C(O)C(=O)O | -52.5
7 | CCCN1CCC(=O)N([C@H](CSc2ccccc2)CC(C)C)CC1 | -31.8
8 | COCCC(=O)N1CCC(Oc2ccc(C(=O)N(C)CCCC3CCCC3)cc2)CC1 | -1.26
9 | COc1ccc(CN2CCN(CC3CC3)CC2CCO)c(C)c1C (stereo not drawn) | 13.2
10 | Cc1ccc(OCCC(=O)OCC(=O)NC(=O)NC2CCCCC2)cc1 | 14.2
11 | CC(C(O)c1ccc(O)cc1)N1CCC(Cc2ccccc2)CC1.O=C(O)C(O)C(O)C(=O)O (stereo not drawn) | -33.4
12 | CCCOc1ccc(C2C(C(=O)OC)=CN(CCOC)C=C2C(=O)OC)cc1 | -5.54
13 | COC(=O)c1[nH]c2ccccc2c1NC(=O)CN1CCN(Cc2ccc3c(c2)OCO3)CC1 | -70.3
14 | Cc1csc2nc(CSc3nc4ccccc4o3)c(Br)n12 | 15.9
15 | CCOc1ccc(N(CC(=O)OC)S(=O)(=O)c2ccc(OC)c(OC)c2)cc1 | -0.463
16 | Cc1[nH]c2ccc(C(=O)N3CCN(Cc4ccccc4)CC3)cc2c1C | 0.829
17 | Cl.OC(COCc1ccc2c(c1)OCO2)CN1CCN(Cc2ccccc2)CC1 (stereo not drawn) | -8.65
18 | CC1=NNC(=O)C1CCC(=O)N/N=C/c1ccc(Cl)cc1Cl (stereo not drawn) | 12.6
19 | CSc1ccc(CN2CCN(C(=O)c3ccncc3)CC2)cc1 | -0.743
20 | O=C(COc1ccc(Cl)cc1)N1CCN(C2CCCC2)CC1.O=C(O)C(=O)O | -68.4
21 | Cc1ccc(S(=O)(=O)c2cc3c(=O)n4cccc(C)c4nc3n(Cc3ccncc3)c2=N)cc1 | 9.03
22 | c1ccc(Cc2noc(CN3CCCN(C4Cc5ccccc5C4)CC3)n2)cc1 | -66
23 | Cc1cccn2c(=O)c3cc(C(=O)NCCCn4ccnc4)n(C)c3nc12 | 2.55
24 | Cc1ccc(NC(=O)Cc2ccc([N+](=O)[O-])cc2)c(Br)c1 | 5.32

Row | Compound | hERG current change (%, negative = inhibition) at 1uM [%]
25 | CCCN1CCC(=O)N([C@H](CSc2ccc(OC)cc2)c2ccccc2)CC1 | -81.7
26 | CCn1c(SCC(=O)NCc2ccc3c(c2)OCO3)nnc1-c1c[nH]c2ccccc12 | 14.9
27 | COc1ccc(C(OCC(O)CNCCc2ccc(S(N)(=O)=O)cc2)c2ccc(OC)cc2)cc1 (stereo not drawn) | -1.33
28 | O=C(c1cccc(S(=O)(=O)N2CCOCC2)c1)N(Cc1ccc(F)cc1)Cc1ccco1 | -55.2
29 | O=C(c1ccco1)N1C(=O)c2cccc3c(S(=O)(=O)N4CCCC4)ccc1c23 | 6.3
30 | Cc1c(CN(C)C(=O)c2nn(C)cc2[N+](=O)[O-])cnn1C | 10.8
31 | O=C(Nc1ccnn1C1CCN(Cc2ccc(O)c(Cl)c2)CC1)C1CCCC1 | -6.39
32 | O=C(COC(=O)c1nc(Cl)ccc1Cl)Nc1ncc(Cl)cc1Cl | 14.4
33 | Cc1ccc(C(=O)NCCN2C3=NC[C@@H](Cc4ccccc4)N3C[C@H]2Cc2ccc(O)cc2)cc1Br | -4.33
34 | Cc1ccc(OCC(O)Cn2c(=N)n(CCN3CCOCC3)c3ccccc32)cc1.Cl (stereo not drawn) | -9.7
35 | Cc1ccc(N2C(=O)CC(N3CCN(C4CCc5ccccc5C4)CC3)C2=O)cc1 (stereo not drawn) | -59
36 | CCCN1C2CCCC1CC(NC(=O)c1ccc(F)cc1)C2 (stereo not drawn) | -29.7
37 | COCCOc1ccc(C(F)(F)F)cc1NC(=O)c1ccc(C(F)(F)F)cc1 | 4.7
38 | Clc1ccc2c(c1)C(c1ccccc1Cl)=NCc1nnc(N3CCN(CCSc4ccccc4)CC3)n1-2.O.O=C(O)/C=C/C(=O)O | -10.8
39 | COc1ccc(OCC(=O)Nc2c(C(=O)N3CCC(N4CCCCC4)CC3)oc3ccccc23)cc1 | -82.8
40 | Cc1ccc(Nc2nc(N)c([N+](=O)[O-])c(NCc3ccccc3)n2)cc1 | 8.5
41 | CCOC(=O)c1[nH]c2ccc(OC)cc2c1NC(=O)CCN1CCN(Cc2ccccc2)CC1 | -36
42 | O=C(NCc1ccncc1)c1cc(S(=O)(=O)N2CCOCC2)c(Cl)cc1Cl | 12.6
43 | Fc1ccccc1CNc1ccc(Cl)cc1 | 12.8
44 | CCOc1cc(NC(=S)NCCCN2CCOCC2)c(OCC)cc1NC(=O)c1cccc(F)c1 | -0.782
45 | CC1CN(S(=O)(=O)c2cccc(C(=O)Nc3ccc4c(c3)CCC4)c2)CC(C)O1 (stereo not drawn) | 1.39
46 | Cc1cccc(CN2CCC(C(=O)Nc3cccc(-c4cccc(F)c4)c3)CC2)n1 | -66.1
47 | CC(=O)c1cccc(NC(=O)C(NC(C)C)c2ccccc2)c1 (stereo not drawn) | 10
48 | Cl.c1ccc(CCCN2CCN(CCOC(c3ccccc3)c3ccccc3)CC2)cc1 | -41.9
